Source: PubChem (National Center for Advancing Translational Sciences (NCATS))
PI5P4K alpha inh: qHTS for Inhibitors of phosphatidylinositol 5-phosphate 4-kinase (PI5P4K). Phosphatidylinositol 5-phosphate 4-kinase type-2 alpha (Homo sapiens), P48426. PI5P4Kalpha enzyme, ADP-Glo luminescence, 60 min; hits give low values. max response, %. 1.2% of 330,000 active; active = max response of -50% or lower; inconclusive = between -30% and -50%; inactive = -30% or higher; note: value at the top dose of about 77 µM; % is set by controls: 0 for no effect and ±100 for the full control effect
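PI5P4Kalpha ADP-Glo assay; 5 microM ATP final; 60 min RT reaction; HEPES pH 7.4/EGTA/CHAPS, 5% DMSO; controls lacking substrate or enzyme; luminescent end-point.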
G9a inh: qHTS Assay for Inhibitors of Histone Lysine Methyltransferase G9a. G9a H3K9 monomethylation, AlphaScreen, 2 h. Potency, µM (series often up to 102 µM), for the others: top-dose activity, negative = inhibition, actives largely listed as inhibitors. 8.8% of 350,000 active; note: potency is the fitted concentration of half-maximal effect; % is set by controls: 0 for no effect and ±100 for the full control effect; nearly all actives have a fitted effect of over 75% in size
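Methyltransferase reactions run at room temperature for 2 h (20 nM enzyme, 500 nM biotin-H3K9 peptide, 20 uM SAM) after a 15 min compound preincubation; product detected by AlphaScreen beads and anti-H3K9me1 antibody.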
HP1b binding inh: HTS for Inhibitors of HP1-beta Chromodomain Interactions with Methylated Histone Tails | Chromobox protein homolog 1 (Homo sapiens), P83916 | AlphaScreen HP1-beta / biotin-H3K9me3 peptide binding | Potency, µM (doses to about 114 µM), without a hit: at the top dose activity change, negative = inhibition, hits mostly inhibitors | 0.56% of 390,000 active | AID 540317, 2011; note: potency is the fitted concentration of half-maximal effect; nearly all actives have a fitted effect of over 70% in size
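AlphaScreen: HP1-beta (50 nM) preformed 30 min with biotin-H3(1-18)K9me3 peptide (50 nM) in PBS pH 7.4, 0.01% Tween-20. Compound added for 30 min at RT, then streptavidin donor/nickel chelate acceptor beads (10 ug/mL) for 30 min.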
JMJD2A Tudor inh: qHTS Assay for Inhibitors of JMJD2A-Tudor Domain. Lysine-specific demethylase 4A (Homo sapiens), O75164. AlphaScreen JMJD2A-Tudor / H3K4me3 peptide binding. Potency, µM (top dose mostly 114 µM), inactives show top-dose activity change, negative = inhibition, most hits filed as inhibitors. 4.4% of 390,000 active; note: potency is the fitted concentration of half-maximal effect; % is set by controls: 0 for no effect and ±100 for the full control effect; nearly all actives have a fitted effect of over 50% in size
Target sequence (O75164 whole entry, looked up, the tested form may be a part): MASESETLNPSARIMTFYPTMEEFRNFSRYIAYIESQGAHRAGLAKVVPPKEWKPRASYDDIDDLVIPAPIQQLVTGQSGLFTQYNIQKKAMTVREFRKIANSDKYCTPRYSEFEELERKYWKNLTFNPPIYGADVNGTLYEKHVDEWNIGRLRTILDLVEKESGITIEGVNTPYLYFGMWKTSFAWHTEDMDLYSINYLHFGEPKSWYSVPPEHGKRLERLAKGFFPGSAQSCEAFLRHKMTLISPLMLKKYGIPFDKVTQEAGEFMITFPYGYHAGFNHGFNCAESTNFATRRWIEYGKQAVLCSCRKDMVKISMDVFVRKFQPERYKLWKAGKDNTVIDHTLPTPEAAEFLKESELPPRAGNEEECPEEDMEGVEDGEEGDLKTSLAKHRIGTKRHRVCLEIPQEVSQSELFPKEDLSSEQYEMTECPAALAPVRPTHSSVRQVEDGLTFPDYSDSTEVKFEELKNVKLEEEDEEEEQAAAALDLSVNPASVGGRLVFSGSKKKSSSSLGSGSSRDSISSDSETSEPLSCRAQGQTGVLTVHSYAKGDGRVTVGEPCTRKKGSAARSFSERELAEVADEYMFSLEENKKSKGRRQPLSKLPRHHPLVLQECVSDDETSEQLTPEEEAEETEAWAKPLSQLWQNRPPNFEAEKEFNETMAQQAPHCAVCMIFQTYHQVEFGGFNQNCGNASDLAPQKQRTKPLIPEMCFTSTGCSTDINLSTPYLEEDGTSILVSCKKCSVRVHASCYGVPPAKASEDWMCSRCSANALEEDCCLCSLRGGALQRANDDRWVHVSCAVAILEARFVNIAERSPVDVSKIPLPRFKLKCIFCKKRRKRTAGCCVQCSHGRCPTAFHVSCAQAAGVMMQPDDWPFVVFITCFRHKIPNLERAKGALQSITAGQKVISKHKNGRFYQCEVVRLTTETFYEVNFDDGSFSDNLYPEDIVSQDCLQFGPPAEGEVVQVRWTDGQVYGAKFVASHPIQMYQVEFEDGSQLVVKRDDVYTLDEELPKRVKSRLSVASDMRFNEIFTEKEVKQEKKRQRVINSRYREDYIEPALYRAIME
BAZ2B inh: qHTS Assay for Inhibitors of BAZ2B; Bromodomain adjacent to zinc finger domain protein 2B (Homo sapiens), Q9UIF8; AlphaScreen BAZ2B-H3K14Ac peptide displacement; Potency, µM (top dose mostly 114 µM), inactives show at the highest dose activity change, negative = inhibition, actives largely listed as inhibitors; 4.4% of 360,000 active; AID 504333, 2011; note: potency is the fitted concentration of half-maximal effect; % is set by controls: 0 for no effect and ±100 for the full control effect; nearly all actives have a fitted effect of over 60% in size
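In this displacement format the biotinylated H3(5-23) peptide acetylated at Lys14 serves as ligand at 50 nM, with BAZ2B at 50 nM in PBS pH 7.4 containing 0.01% Tween-20. Donor and acceptor beads are 10 ug/mL final.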
L3MBTL1 block: qHTS Assay for the Inhibitors of L3MBTL1; Lethal(3)malignant brain tumor-like protein 1 (Homo sapiens), Q9Y468; AlphaScreen L3MBTL1–H3K9me1 peptide binding; Potency, µM (doses to about 57.1 µM), inactives show at the highest dose activity, negative = inhibition, actives largely listed as inhibitors; 0.66% of 230,000 active; note: potency is the fitted concentration of half-maximal effect; % is set by controls: 0 for no effect and ±100 for the full control effect; nearly all actives have a fitted effect of over 60% in size
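AlphaScreen assay: L3MBTL1 (50 nM final) was preincubated 30 min at room temperature with biotinylated H3(1-15)K9me1 peptide (75 nM final), then 30 min with library compounds; streptavidin donor and nickel chelate acceptor beads (10 ug/mL final) added, 30 min dark.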
An asterisk follows results filed as active; ? = inconclusive; / = not tested or not shown; [ ] = dose if it differs, or a comment. The list is not random: actives were taken first. Their share in the collection is about 11%. Unless noted, calls come from the whole dose curve; as a rule, active = well fitted inhibition curve with a large enough effect; inconclusive = small, poorly fitted or top-dose-only effect; inactive = no such curve, though single readings can be large or run the other way.

SMILES	PI5P4K alpha inh	G9a inh	HP1b binding inh	JMJD2A Tudor inh	BAZ2B inh	L3MBTL1 block
Cc1cccc(NC(=S)NN2CCOCC2)c1C	2	28%[59 µM]	64%	-10%[57.1 µM]	-4%	/
CCN(CC)c1ccc2cc(-c3nc4sc5c(c4c(=O)[nH]3)CCC(C(C)(C)C)C5)c(=O)oc2c1 (stereo unspecified)	/	-25%[59 µM]	-8%	-13%	-12%	/
COCCN(C(=O)COC(=O)c1ccccc1Nc1ccccc1)c1c(N)n(Cc2ccccc2)c(=O)[nH]c1=O	1	14µM*	11%	-23%	-3%	6%
CCOC(=O)c1c(NC(=O)c2cc3nc(-c4ccc(OC)cc4)cc(C(F)(F)F)n3n2)sc2c1CCC(C)C2 (stereo unspecified)	/	4%[59 µM]	11%	-15%	2%	/
C/C(N)=C(/C#N)C(=O)COC(=O)c1ccc(C#N)cc1	0	22µM*	23%	-18%	?	?
O=C(NNC(=O)c1ccc([N+](=O)[O-])cc1)c1ccc(F)cc1	2	/	32%	-7%	/	/
COc1cc(NC(=O)C2CCN(c3nc4ccccc4nc3C(F)(F)F)CC2)cc(OC)c1	/	6%[59 µM]	30%	1%	-1%	/
O=C(/C=C/c1ccccc1)NC(=O)c1ccccc1O	1	?	24%	?	79µM*	/
O=[N+]([O-])c1cc(C(F)(F)F)cc([N+](=O)[O-])c1NCCN1CCNCC1	10	11%[0.501 µM]	12%	-33%	-28%	/
COc1ccc(Nc2ccccc2N)cc1	-6	16µM*	?	45µM*	35µM*	-7%
O=S(=O)(NCc1ccccn1)c1cc(Cl)ccc1Cl	-6	79µM*	22%	-7%	-7%	-12%
COc1cccc(CN2CCN(S(=O)(=O)c3ccc(NC(C)=O)cc3)CC2)c1OC	-6	-11%	?	2.5µM*	-16%	5%
Cc1c(CC(=O)N2CCCCC2)c(=O)oc2cc3occ(C(C)(C)C)c3cc12	/	5%[59 µM]	7%	-17%	2%	/
Cc1ccccc1OCC(=O)NC(=S)Nc1ccc(N2CCOCC2)c(Cl)c1	3	?	5%	-7%	6%	4%
Cc1ccc(O)c(CNc2cccc3cccnc23)c1	0	/	?	?	32µM*	-28%
CN(C)c1ccnc(Nc2ccccc2)c1C#N	4	-15%	37%	-2%	-4%	1%
COc1ccc(CNc2n[nH]c(-c3ccco3)n2)cc1OC	/	-2%[59 µM]	35%	-18%	?	/
Cc1cc(NC(=O)CN2C(=O)c3cccnc3Sc3ccccc32)ccc1Br	/	25%[59 µM]	11%	-6%	-6%	/
Cc1nnc(SCCN2CCOCC2)n1C	1	35µM*	?	1µM*	?	-2%
COc1ccc(C(=O)N2CCC3(CC2)CN(c2ccccn2)C3)cc1	/	30%[12.7 µM]	/	/	/	/
CCC1(c2ccccc2)NC(=O)N(CC(=O)N(C)Cc2c(F)cccc2Cl)C1=O (stereo unspecified)	-9	45µM*	29%	-5%	-15%	/
Cc1[nH]cnc1CSCc1ccc(Cl)cc1	10	25µM*	32%	-20%	?	-9%
CC1CCc2[nH]c3ccc(C(=O)O)cc3c2C1 (stereo unspecified)	-8	/	37%	-4%	19%	15%
CCOc1cc(/C=N/Nc2ccc(C(=O)O)cc2)ccc1OC(=O)c1ccccc1C	5	35µM*	7%	?	?	/
